Values without a mark were called inactive. Calls of active or inactive are those of the source.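 The calls were made as follows: active = blocks over 70% of labeled estradiol binding at 10 µM, or over a set limit at 100 nM; inactive = the rest.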

Chain of Estrogen receptor beta (Homo sapiens) (Q92731 whole entry, looked up): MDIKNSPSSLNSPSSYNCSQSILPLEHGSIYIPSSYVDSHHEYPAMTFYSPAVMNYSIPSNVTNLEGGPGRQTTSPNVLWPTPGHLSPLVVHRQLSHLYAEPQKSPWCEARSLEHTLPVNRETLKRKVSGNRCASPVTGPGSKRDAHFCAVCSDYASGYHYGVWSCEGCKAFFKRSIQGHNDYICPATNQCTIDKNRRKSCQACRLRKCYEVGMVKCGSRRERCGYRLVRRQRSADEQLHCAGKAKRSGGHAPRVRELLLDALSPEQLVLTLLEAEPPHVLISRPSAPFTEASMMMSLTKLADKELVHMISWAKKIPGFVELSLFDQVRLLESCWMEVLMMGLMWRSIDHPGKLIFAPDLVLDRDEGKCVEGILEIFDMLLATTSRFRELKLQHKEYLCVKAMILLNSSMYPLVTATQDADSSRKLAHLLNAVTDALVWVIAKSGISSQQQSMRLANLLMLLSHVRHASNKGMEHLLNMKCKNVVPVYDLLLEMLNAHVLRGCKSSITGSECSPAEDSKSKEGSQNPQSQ

The experiment addresses Estrogen receptor beta (Homo sapiens) (UniProt Q92731). As to the kind of experiment: displacement of fluorescent estrogen from ERbeta – cell-based, Cos7 ERbeta-GFP, flow cytometry, primary screen (AID 1210).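 Also: 0% = DMSO vehicle wells and 100% = complete loss of labeled estradiol signal.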 The settings on record: fluorescent estrogen binding, at 10 µM, active compounds read high.
`CC1CCN(Cc2c(O)ccc3c4c(c(=O)oc23)CCC4)CC1`: the inhibition was 21%.

Regarding `Cc1ccc(-n2cc3c(c(C#N)c2=N)CC(C)(C)CC3=O)cc1`, the inhibition is 22%. As for `CCOC(=O)c1ccc2c(c1)C1C=CCC1C(C(=O)O)N2` (centres undefined), the figure is 36%.

Turning to `COc1cc([N+](=O)[O-])cc2c1NC(c1ccc(Br)cc1)C1CC=CC21` (centres undefined), the inhibition is 17%. Consider `CCc1cc2c3c(c(=O)oc2cc1OCC(=O)O)CCCC3`, for which the inhibition was 20%. Take `COc1ccc(OC)c(NC(=O)c2cc(-c3ccc(C)cc3O)n[nH]2)c1`: the inhibition is 19%. The same measure for `CCCCOc1cc(OCCCC)c2c3c(c(=O)oc2c1)CCCC3`: 27%; for `CC(=O)OC1CC(C)(C)N(OC(=O)c2ccc(N)cc2)C(C)(C)C1`: 30%. For the molecule `O=C(O)COc1cc2oc(=O)c3c(c2cc1Cl)CCCC3`, the inhibition was 11%. Consider `Nc1ccc2nc(-c3cc(Cl)c(N)c(Cl)c3)[nH]c2c1`, for which the inhibition is 10%. Consider `COc1cccc([C@@H]2Oc3ccc(OC)cc3C(=O)[C@H]2O)c1`, for which the inhibition was 32%. In the case of `COc1ccc(C2(CNCC(N)=O)CCCC2)cc1OC`, the inhibition is 7%. As for `COc1ccc(NS(=O)(=O)c2ccc3c(c2)[C@H]2C=CC[C@H]2[C@@H](c2ccc(F)cc2)N3)cc1`, the inhibition was 20%.

As for `Cc1ccc2c(c1)[C@H]1OCC[C@H]1[C@@H](c1ccncc1)N2`, the inhibition was 24%.

With `Cc1ccc(-c2nnc(-c3ccc(NC(=O)c4ccco4)cc3)o2)cc1`, the inhibition was 54%. Take `Cc1c(Cc2ccccc2)c(=O)n2c([nH]c3ccccc32)c1C#N`: the inhibition is 9%. In the case of `COc1ccc(Cn2c(=O)[nH]c3cc(C(=O)NCc4ccc5c(c4)OCO5)ccc3c2=O)cc1`, the inhibition is 35%.

With `COC(=O)c1ccc(-c2n[nH]c(=O)c3ccccc23)cc1`, the inhibition is 32%. Regarding `COc1cccc(-c2cc(C(=O)Nc3cc(C)nn3-c3ccccc3)no2)c1`, the inhibition is 23%. As to `COc1ccc2[nH]c3c(c2c1)CCNC3C1CC=C(C)CC1` (centres undefined), the inhibition is 22%. With `O=C(O)c1ccc(Cl)c2c1C1C=CCC1C(c1ccccn1)N2` (centres undefined), the inhibition is 28%.

With `COC(=O)c1cnn2c(C(F)(F)F)cc(-c3ccco3)nc12`, the inhibition was 27%.

With `Nc1nc2c(s1)CCc1c-2cnn1-c1ccccc1`, the inhibition was 50%. In the case of `COc1ccc(C2Nc3ccccc3C(=O)N2c2ccccc2)cc1CSc1ccccn1` (centres undefined), the inhibition is 60%.

For `Cc1nnc(N/N=C/c2ccc(O)c([N+](=O)[O-])c2)[nH]c1=O`, the inhibition is 7%. `O=C(COC(=O)C1CC2C=CC1C2)NCc1ccco1` (centres undefined): the inhibition is 25%.

Turning to `CCCCCCc1cc2c3c(c(=O)oc2cc1OCC(=O)OC)CCC3`, the inhibition was 20%. For the molecule `Cc1ccc(-n2nnnc2SCC(=O)Nc2cccc(NC(=O)c3ccco3)c2)cc1C`, the inhibition is 56%. In the case of `NC(=O)c1ccsc1NC(=O)COC(=O)Cc1ccsc1`, the inhibition was 44%. Turning to `Cc1ccn2c(NCc3ccc4c(c3)OCO4)c(-c3ccc(O)cc3)nc2c1`, the inhibition is 41%. The same measure for `CC1CCC2(C)c3[nH]c4ccccc4c3CCN2C1=O` (centres undefined): 7%; for `Cc1ccc(-c2n[nH]c(=S)n2/N=C/C=C/c2ccccc2[N+](=O)[O-])cc1`: 53%.

Consider `CCOc1cc2c(c([N+](=O)[O-])c1)NC(c1ccccc1)C1CC=CC21` (centres undefined), for which the inhibition was 17%. Consider `CCOc1ccccc1-c1nc(-c2ccc(NC(=O)c3ccc(Br)o3)cc2)no1`, for which the inhibition was 37%.

`Cc1nn(-c2ccccc2)c2sc(C#N)c(N)c12`: the inhibition was 6%. As for `Cc1cc(C)c(C(=O)COc2cccnc2[N+](=O)[O-])cc1C`, the figure is 0%; as for `CSC(=O)CNC1(Cc2ccc(O)cc2)CCCCC1`, 87% (active).

Turning to `Oc1ccc2c(c1)c1c3n2CCNC3CCC1` (centres undefined), the inhibition was 25%.

In the case of `COc1cccc(C2NCCc3cc(OC)c(OC)cc32)c1` (centres undefined), the inhibition is 15%.
